Screening results from PubChem BioAssay.
HT1080NT lethal = qHTS for induction of synthetic lethality in tumor cells producing 2HG: qHTS for the HT-1080-NT fibrosarcoma cell line. HT-1080-NT fibrosarcoma viability, CellTiter-Glo ATP luminescence, 48 h. Potency, µM (series often up to 46.1 µM), inactives show top-dose activity, negative = less viability, actives largely listed as cytotoxic. hit rate 1.6% among 360,000;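 also: NT is the 2HG producing partner of a matched IDH1 knockdown line; 0% = DMSO-treated cells and -100% = media-only wells without cells; nearly all actives have a fitted effect of over 55% in size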
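Luminescent CellTiter-Glo readout after 48 hours of compound exposure at 37 degrees C defined viability of HT-1080-NT cells. Activity was normalized to DMSO wells and cell-free media wells; concentration-response curves were fitted and assigned curve classes.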
MCF10A rereplic = A quantitative high throughput screen for small molecules that induce DNA re-replication in MCF 10a normal breast cells | AID 624296, 2012 | Potency, µM (top dose mostly 46.1 µM), inactives show at the highest dose activity, positive = re-replication, actives largely listed as activators | MCF 10A DNA re-replication, Hoechst nuclear intensity, 48 h | hit rate 2.9% among 350,000; also: % of control where 0% means no effect; nearly all actives have a fitted effect of over 50% in size
KB-V1 MDR tox = qHTS assay for MDR1-selective chemotherapeutics: Primary screen using the drug-selected MDR subline cells KB-V1; KB-V1 MDR cells viability, CellTiter-Glo, 72 h; Potency, µM (series often up to 46.1 µM), hits mostly cytotoxic; hit rate 3.4% among 400,000; AID 1347076, 2019; also: % is scaled to controls: 0 for no effect and ±100 for the full control effect; nearly all actives have a fitted effect of over 60% in size
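KB-V1 MDR subline cells in DMEM (phenol-red free, 10% FBS) exposed to compounds in qHTS concentration series for 72 h at 37 degrees C. Viability read by CellTiter-Glo luminescence; concentration-effect curves fitted after normalization and correction.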
SW480 rereplic = A quantitative high throughput screen for small molecules that induce DNA re-replication in SW480 colon adenocarcinoma cells. SW480 DNA re-replication, Hoechst DNA content imaging, 48 h. Potency, µM (doses to about 46.1 µM), without a hit: at the highest dose re-replication activation, hits mostly activators. hit rate 1.8% among 340,000; also: % of control where 0% means no effect; nearly all actives have a fitted effect of over 55% in size
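Readout is total intensity of Hoechst-stained nuclei, excited at 405 nm and collected at 500-530 nm. Compound treatment lasted 48 hr at 37 C in 5% CO2 before staining.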
HT1080 IDH1KD tx = qHTS for induction of synthetic lethality in tumor cells producing 2HG: qHTS for the HT-1080-IDH1KD cell line | HT-1080 IDH1 knockdown viability, ATP luminescence, 48 h | Potency, µM (series often up to 46.1 µM), inactives show at the highest dose activity, negative = toxicity, hits mostly cytotoxic | hit rate 2% among 360,000 | AID 686971, 2013;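 also: 0% = DMSO wells and -100% = cell-free medium wells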
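% activity derives from luminescence (CellTiter-Glo), normalised to DMSO and no-cell wells. HT-1080-IDH1KD cells, 750/well, had 48 h compound exposure at 37 °C.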
KB-3-1 tox = qHTS assay for MDR1-selective chemotherapeutics: Primary screen using the parental adenocarcinoma cell KB-3-1; hit rate 1.4% among 400,000; KB-3-1 viability, CellTiter-Glo ATP luminescence, 72 h; Potency, µM (doses to about 46.1 µM), usual class: cytotoxic; AID 1347075, 2019; also: % is scaled to controls: 0 for no effect and ±100 for the full control effect; nearly all actives have a fitted effect of over 60% in size
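Using CellTiter-Glo luminescence, growth of non-resistant KB-3-1 adenocarcinoma cells is assessed 72 h after pin-tool compound addition at 37 °C. Normalized responses across the concentration series yield fitted curves.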
Starred values were filed as active, the others as inactive; i = inactive; ? = inconclusive; . = not tested or not shown. Rows were chosen to be rich in hits. Some 8% of all compounds tested hit in one or more screens of this group. Calls follow the shape of the dose curve; as a rule, active = well fitted curve in the direction sought with a large enough effect; inconclusive = small, poorly fitted or top-dose-only effect, or another doubt; inactive = no such curve, though single readings can be large; an effect the other way counts as inactive or inconclusive. Potency is read from the fitted curve at half-maximal effect.

SMILES	HT1080NT lethal	MCF10A rereplic	KB-V1 MDR tox	SW480 rereplic	HT1080 IDH1KD tx	KB-3-1 tox
COc1ccc(NS(=O)(=O)c2cccc(NC(=O)c3ccc(Cl)nc3)c2)cc1	1.6µM*	-7%	2.9µM*	?	6.5µM*	?
CC(C)C[C@H](NC(=O)[C@@H](Cc1c[nH]c2ccccc12)NC(=O)[C@@H](Cc1ccc(O)cc1)NC(=O)[C@@H](CO)NC(=O)[C@@H](Cc1c[nH]c2ccccc12)NC(=O)C(Cc1cnc[nH]1)NC(=O)C1CCC(=O)N1)C(=O)N[C@@H](CCCN=C(N)N)C(=O)N1CCC[C@@H]1C(=O)NCC(N)=O (some centres not stated)	.	-3%	.	-2%	.	.
CCOc1ccccc1NC(=O)c1cc(C(=O)c2cc(Br)ccc2O)coc1=N	-11%	7.3µM*	?	?	-28%	?
COCCNc1nc2c(c(=O)n(C)c(=O)n2C)n1Cc1cccc(C)c1	-9%	7%	i	1%	-19%	?
CC(O)CNc1ncnc2nc[nH]c12 (configuration not stated)	25%	0%	i	-23%	14%	i
Cc1ccc(C(=O)C2CCN(CC(=O)Nc3nc(C)cs3)CC2)cc1	0%	3%	21µM*	-2%	1%	i
CN(C)S(=O)(=O)N1CCN(CC(O)COc2ccc(-c3ccccc3)cc2)CC1 (configuration not stated)	-13%	23µM*	i	6%	-7%	i
CCCCCCn1c(SCC(=O)OC)nc2c1c(=O)[nH]c(=O)n2C	-17%	0%	i	-9%	-3%	i
COc1ccc2c(c1)[nH]c1c(=O)n(/N=C/C3C(C)C=C(C)CC3C)c(=O)[nH]c12 (configuration not stated)	-22%	?	i	5%	0%	i
O=C1/C(=C\c2cc(Cl)c(O)c(Cl)c2)SC(=S)N1Cc1ccccc1	?	2.1µM*	3.7µM*	?	?	?
Cc1ccc2[nH]c(=O)c(CN(CCCO)C(C)c3nnnn3Cc3ccco3)cc2c1 (configuration not stated)	-1%	2%	i	-121%	1%	i
Cc1[nH]c(=O)[nH]c(=O)c1Sc1ccccc1[N+](=O)[O-]	8%	-4%	i	-3%	17%	i
Cc1cc(C)n(-c2ccc(C(=O)NCCCN3CCOCC3)cc2)n1	6%	-3%	i	-5%	14%	i
Cc1ccc(-n2nnnc2SCC(=O)NCCC2=CCCCC2)c(C)c1	2%	11%	21µM*	2%	-1%	i
Cc1ccc(OCc2ccc(C(=O)NCc3cccnc3)cc2)cc1C	?	11%	?	11%	18µM*	?
O=C(N/N=C\c1cc(Br)ccc1O)c1ccc(S(=O)(=O)N2CCCCC2)cc1	?	-4%	i	4%	2.1µM*	i
CC(=O)Nc1cc2c(cc1[N+](=O)[O-])-c1ccccc1C2O (configuration not stated)	1%	18µM*	i	?	-6%	i
COc1ccc(C2=C(N)c3ccccc3C2=O)cc1	-29%	2%	i	0%	?	i
O=C1NC(c2cccs2)Nc2ccccc21 (configuration not stated)	0%	10%	i	19%	0%	i
